Screening results from PubChem.
KB-V1 MDR tox = kills drug-selected multidrug resistant KB-V1 cells; KB-V1 MDR cells viability, CellTiter-Glo, 72 h; Potency, µM (top dose mostly 46.1 µM), usual class: cytotoxic; 3.4% of 400,000 active; AID 1347076; note: nearly all actives have a fitted effect of over 60% in size
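Cytotoxicity toward P-gp-expressing KB-V1 cells was determined as loss of CellTiter-Glo luminescence after 72 h at 37 degrees C. Compounds were tested in quantitative HTS format across a concentration range, with curves fitted to normalized data.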
HT1080-NT tox = kills 2HG-producing HT-1080-NT fibrosarcoma cells; HT-1080-NT fibrosarcoma viability, CellTiter-Glo ATP luminescence, 48 h; AID 686970; Potency, µM (highest dose often 46.1 µM), for inactives: at the top dose activity, negative = less viability, most hits filed as cytotoxic; 1.6% of 360,000 active;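 note: NT is the 2HG producing partner of a matched IDH1 knockdown line; 0% = DMSO-treated cells and -100% = media-only wells without cells; nearly all actives have a fitted effect of over 55% in size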
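A 48-hour cytotoxicity screen used HT-1080-NT cells plated 2 hours before compound delivery. ATP-based CellTiter-Glo luminescence measured viability, normalized to DMSO and no-cell controls.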
HT1080 IDH1KD tx = HT-1080 IDH1 knockdown cell toxicity (counter line). HT-1080 IDH1 knockdown viability, ATP luminescence, 48 h. Potency, µM (doses to about 46.1 µM), without a hit: at the highest dose activity, negative = toxicity, actives largely listed as cytotoxic. 2% of 360,000 active;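 note: 0% = DMSO wells and -100% = cell-free medium wells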
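Knockdown cells (IDH1KD HT-1080) received compounds 2 h after plating at 750 cells/well and were kept 48 h at 37 °C in 5% FBS RPMI. A CellTiter-Glo luminescence read gave % activity for curve fitting.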
DT40 TDP1 no CPT = qHTS for Inhibitors of human tyrosyl-DNA phosphodiesterase 1 (TDP1): qHTS in cells in absence of CPT. AID 686978, 2013. DT40 Tdp1-/- hTDP1 cells, no CPT, ATP luminescence, 48 h. Potency, µM (highest dose often 46.2 µM), for inactives: at the highest dose activity change, negative = growth inhibition, usual class: inhibitors. 15% of 420,000 active; note: nearly all actives have a fitted effect of over 55% in size
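No-CPT arm: Tdp1-/-;hTDP1 DT40 cells (400/well) plus compounds, incubated ≥48 hr at 37 °C. Readout CellTiter-Glo luminescence.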
KB-3-1 tox = KB-3-1 parental cell cytotoxicity; KB-3-1 viability, CellTiter-Glo ATP luminescence, 72 h; Potency, µM (titrated, usually from 46.1 µM), usual class: cytotoxic; 1.4% of 400,000 active; AID 1347075; note: nearly all actives have a fitted effect of over 60% in size
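Cells are dispensed, compounds pinned in, plates held at 37 °C for 72 h, then CellTiter-Glo is added and luminescence read after 10 minutes. Cell line: parental KB-3-1 in phenol-red-free DMEM, 10% FBS.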
TDP1 cell CPT = DT40-hTDP1 cell growth loss with CPT | chicken DT40 Tdp1-/-;hTDP1 cells + 20 nM CPT, ATP luminescence, 48 h | Potency, µM (titrated, usually from 46.2 µM), inactives show at the highest dose activity change, negative = growth inhibition, usual class: inhibitors | 12% of 420,000 active | AID 686979; note: nearly all actives have a fitted effect of over 55% in size
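Chicken DT40 Tdp1-/- cells stably complemented with human TDP1 were seeded at 400 cells/well in medium containing 20 nM camptothecin, exposed to pin-transferred compounds, and grown at 37 °C for at least 48 hr. Viability was read as ATP luminescence.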
* marks the source's active call; other numbers are inactive results; i = inactive; u = inconclusive; x = no result given; [ ] = remark or other dose. Hits are enriched below; roughly 19% of the tested compounds scored in any of these assays. Calls come from the whole dose curve; as a rule, active = well fitted curve in the direction sought with a large enough effect; inconclusive = small, poorly fitted or top-dose-only effect, or another doubt; inactive = no such curve, though single readings can be large; an effect the other way counts as inactive or inconclusive. Unless noted, % is set by controls: 0 for no effect and ±100 for the full control effect; potency is the fitted concentration of half-maximal effect.

SMILES | KB-V1 MDR tox | HT1080-NT tox | HT1080 IDH1KD tx | DT40 TDP1 no CPT | KB-3-1 tox | TDP1 cell CPT
OC(Cc1ccnc2ccccc12)C(Cl)(Cl)Cl (stereo not given) | i | -11% | -2% | 10µM* | i | u
COC(=O)c1c(NC(=O)CS(=O)(=O)c2ccccc2)sc(C)c1C | i | -4% | -12% | 21µM* | i | u
CC(C(=O)Nc1ccccc1C(F)(F)F)n1nc(-c2ccccc2)c2c(c1=O)CCCC2 (stereo not given) | i | x | x | 16µM* | u | u
O=C(Nc1ccc2ccccc2n1)c1ccccc1Cl | i | -6% | -8% | u | i | u
CN(Cc1ccccc1)C(=O)Cn1nnc(-c2ccccc2)c1COc1ccccc1 | i | -17% | -12% | 21µM* | i | u
CCOCCCn1c(=NC(=O)c2cccnc2)c(C(=O)OCC)cc2c(=O)n3ccccc3nc21 | u | 6% | 9% | u | u | u
C(=C\c1nccc2c1[nH]c1ccccc12)/c1ccccc1 | i | u | u | 15µM* | u | u
Cc1ccc(C)c(OCCCCCn2ccnc2)c1 | u | u | u | u | i | u
CCc1ccc(CNC(=O)C2CCN(c3nc4ccccc4nc3C(F)(F)F)CC2)cc1 | x | x | x | u | x | -15%
CCN(CC)CC(=O)N1CCCC(N2CCN(c3cccc(C(F)(F)F)c3)CC2)C1 (stereo not given) | u | -13% | -17% | u | i | u
CC1CCc2c(sc3ncnc(N4CCOCC4)c23)C1 (stereo not given) | 15µM* | u | u | u | i | u
CC(C)(C)c1cccc(Cn2nnc3ccccc32)c1O | i | u | -1% | 21µM* | i | 29µM*
Cc1ccc(-n2nc(C(=O)N3CCN(c4cccc(C(F)(F)F)c4)CC3)c(=O)n(C)c2=O)cc1 | i | x | x | 18µM* | i | u
CCOc1ccc(C(=O)NCC(c2ccco2)S(=O)(=O)c2ccc(C)cc2)cc1 (stereo not given) | i | x | x | u | i | u
N#Cc1c(C(F)(F)F)cc(-c2cccc(Cl)c2)[nH]c1=O | i | u | u | -25% | i | -11%
CCOC(=O)C1(Cc2cccc(OC)c2)CCN(Cc2cccn2-c2ccccn2)CC1 | i | -20% | -24% | u | i | -25%
CC(=O)c1c(C)[nH]c(C(=O)CN2CCN(S(=O)(=O)c3ccccc3)CC2)c1C | i | -2%[9.24 µM] | -2% | u | i | u
Cc1ccc(-c2nn(CCC(=O)O)cc2/C=C\C(=O)c2ccc(Br)cc2)cc1 | i | -16% | u | u | u | 12µM*
O=C(Nc1cccc(Cl)c1N1CCCC1)c1ccc([N+](=O)[O-])o1 | u | -16% | 2% | -27% | u | -30%
CN(C)S(=O)(=O)c1cccc(C(=O)Nc2ccccc2Cl)c1 | 16µM* | 9% | -15% | -12% | i | -2%
CCOc1ccc(OCc2cccc(C(=O)N3CCCC3)c2)cc1 | u | -6% | 9% | -28% | i | -20%
Cc1ccccc1NC(=O)c1cc2sccc2n1Cc1ccc(F)cc1 | i | x | x | 26µM* | i | u
COc1cc(OC)c(OC)cc1/C=C/c1cc[n+](C)c2ccccc12 | i | x | x | 2µM* | 15µM* | 4µM*
N#C/C(=C\c1cccc(O)c1)C(=O)N1CCCCC1 | u | -1% | -11% | u | i | 15%
Cc1ccc(-c2nc3ccc(Cl)cn3c2Cc2cccc(F)c2)cc1 | i | u | u | u | i | 21µM*
SMILES | KB-V1 MDR tox | HT1080-NT tox | HT1080 IDH1KD tx | DT40 TDP1 no CPT | KB-3-1 tox | TDP1 cell CPT
CC(=O)OCC12COC3c4ccccc4OC(C)(CC1C)C3C2C (stereo not given) | i | -1% | -2% | -27% | i | -4%
CCN(CC)c1ccc(NC(=O)c2ccccn2)cc1S(=O)(=O)Nc1ccccc1OC | u | 0% | -15% | 21µM* | i | 16µM*
CC(C)(C)OC(=O)C[C@@H]1C/C=C\C[C@H](CC(=O)N(CCO)Cc2ccccc2)C(=O)N[C@H](Cc2ccccc2)COC1=O | i | -1% | -1% | 23µM* | i | u
CCN1CCCC1CN(Cc1cc2ccc(C)c(C)c2[nH]c1=O)C(=O)Nc1ccccc1OC (stereo not given) | i | -3% | -1% | u | i | 18µM*
COc1cc(OC)cc(C(=O)Nc2ccc(S(=O)(=O)N3CCCCC3c3cccnc3)cc2)c1 (stereo not given) | x | x | x | 26µM* | x | u
O=C(O)/C=C/C(=O)Nc1ccc(S(=O)(=O)N2CCCC2)cc1 | i | 14% | 6% | u | i | -4%
Cc1cc(=O)n2nc(N(C)CC(=O)NCc3ccc(Cl)cc3)sc2n1 | i | x | x | -5% | i | u
COC(=O)c1nn(-c2ccccc2)nc1-c1nn(-c2ccccc2)nc1C(=O)OC | i | 0% | -4% | 16µM* | u | u
Cc1ccccc1CN1C(=O)C(O)(c2c[nH]c3ccccc23)c2cc(Cl)ccc21 (stereo not given) | i | x | x | 18µM* | i | 16µM*
COc1ccccc1N1CCN(C2CCCN(C(=O)CCc3cnn(C)c3)C2)CC1 (stereo not given) | i | 5% | 1% | 25% | i | -9%
O=C(CN1CCN(c2ccccn2)CC1)Nc1cc(C(F)(F)F)ccc1Cl | u | -12% | 3%[9.24 µM] | 18µM* | i | u
O=C(CS(=O)(=O)c1ccc(Cl)cc1)Nc1nnc(-c2cccs2)o1 | i | -12% | -1% | 11% | i | 15%
